# Results: PubChem BioAssay (NCATS)
# “And” between values parts separate entries of the source, which are not always exact repeats. Identical values can stand only once. A number with no mark means an inactive call. Inconclusive results are not listed. Where a call stands in place of a potency, no number is given. The source made the active and inactive calls. Calls follow the shape of the dose curve; as a rule, active = well fitted curve in the direction sought with a large enough effect; inconclusive = small, poorly fitted or top-dose-only effect, or another doubt; inactive = no such curve, though single readings can be large; an effect the other way counts as inactive or inconclusive.
# Tests used:
# [1] = target: Calcium and integrin-binding protein 1 (Homo sapiens) (UniProt Q99828); assay: Primary qHTS for Identification of Calcium Integrin Binding Protein 1 (CIB1) Competitor (AID 1508620); also: potency is read from the fitted curve at half-maximal effect;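 as to activity change, negative = inhibition: GST tagged CIB1 binding a fluorescein labelled alphaIIb integrin peptide tracer; top concentration of the series differs between compounds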
# Calcium and integrin-binding protein 1 (Homo sapiens), sequence (Q99828 whole entry, looked up): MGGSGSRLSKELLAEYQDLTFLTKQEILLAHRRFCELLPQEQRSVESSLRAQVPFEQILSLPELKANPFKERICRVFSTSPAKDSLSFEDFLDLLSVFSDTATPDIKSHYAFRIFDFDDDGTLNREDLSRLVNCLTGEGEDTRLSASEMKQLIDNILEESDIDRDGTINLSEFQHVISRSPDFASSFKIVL
# Outline: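 Fluorescence polarization competition: CIB1-GST (1 uM final) preincubated with compound 15 min at room temperature, then FITC-labeled alphaIIb peptide (100 nM final) added for another 15 min. Polarization read at Ex 480/Em 540.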
# [2] = qHTS to identify inhibitors of the type 1 interferon - major histocompatibility complex class I in skeletal muscle: primary screen against the NCATS Mechanism Interrogation Plate v5.0 (MIPE) Libary (AID 1347411); also: nearly all actives have a fitted effect of over 65% in size; also: potency is read from the fitted curve at half-maximal effect
# Outline: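 Luminescence from HiBiT-tagged endogenous HLA-B*08:01 served as the MHC class I read-out. CRISPR-engineered C25cl48 human myoblasts received 4.0 ng/ml IFN-beta plus compound for 24 hrs, with an 11-point, 1:3 series topping at 46 uM final.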
# [3] = Primary qHTS for small molecule stabilizers of the endoplasmic reticulum resident proteome: Secreted ER Calcium Modulated Protein (SERCaMP) assay (AID 1508630)
# Outline: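 GLuc-SERCaMP-expressing SH-SY5Y cells, pretreated 16 h with compound, are challenged with thapsigargin to empty ER calcium stores; after 4 h, coelenterazine is added directly to the medium and luminescence is imaged.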
# [4] = Primary qHTS for inhibitors of nuclear receptor binding SET domain protein 2 (NSD2) in an isogenic RCH-ACV NSD2 p.E1099K mutant (9B) (AID 1645876); also: nearly all actives have a fitted effect of over 70% in size; also: potency is read from the fitted curve at half-maximal effect
# [5] = Primary qHTS for inhibitors of nuclear receptor binding SET domain protein 2 (NSD2) in an RCH-ACV wild type WT cells (2C) (AID 1645877); also: nearly all actives have a fitted effect of over 70% in size; also: potency is read from the fitted curve at half-maximal effect
# [6] = Counterscreen qHTS for small molecule stabilizers of the endoplasmic reticulum resident proteome: GLuc-NoTag assay (AID 1508627);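 also: SH-SY5Y cells given compound then 100 nM thapsigargin to empty ER calcium; series mostly up to about 76 µM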
# Outline: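 SH-SY5Y cells stably expressing constitutively secreted GLuc (no SERCaMP tag) were pre-incubated 5 h, treated with compound for 19 h, then 100 nM thapsigargin for 4 h at 37C; medium GLuc read by coelenterazine luminescence.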
# [7] = Validation qHTS assay for inhibitors of Activation Induced Cytidine Deaminase (AID): UDG Counterscreen signal (AID 1347427)
# Outline: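 Counterscreen read of UDG activity (2 U/mL, 4/3x) in the FRET deamination format with AID (1 uM, 4/3x), DJC20/DJC23 substrates (250 nM, 4x), 4 h at room temperature. NaOH stop, fluorescence at 560 ex/665 em.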
# [8] = target: Single-stranded DNA cytosine deaminase (Homo sapiens) (UniProt Q9GZX7); assay: Validation qHTS assay for inhibitors of Activation Induced Cytidine Deaminase (AID): AID signal (AID 1347429)
# Single-stranded DNA cytosine deaminase (Homo sapiens), sequence (Q9GZX7 whole entry, looked up): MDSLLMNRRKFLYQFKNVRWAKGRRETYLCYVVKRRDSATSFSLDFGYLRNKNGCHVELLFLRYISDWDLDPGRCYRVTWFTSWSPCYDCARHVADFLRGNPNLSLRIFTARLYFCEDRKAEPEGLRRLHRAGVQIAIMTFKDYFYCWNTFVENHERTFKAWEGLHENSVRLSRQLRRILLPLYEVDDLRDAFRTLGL
# Outline: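 Fluorescence at 540 nm excitation and 590 nm emission reports ssDNA cytosine deamination by AID, with UDG in the same well. Compound-treated reactions ran 4 hr at room temperature with DJC20/DJC23 substrate, followed by 30 min NaOH treatment.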
# [9] = Primary qHTS for inhibitors of La Crosse Virus (LACV) - induced cell death in SH-SY5Y cells (AID 1508616);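 also: top concentration of the series differs between compounds; higher means more rescue of cells from virus-induced death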
# Outline: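 Protection against LACV-induced cell death is scored in SH-SY5Y cells exposed to compounds and virus (0.01 MOI) for 6 days. Data normalized to virus-infected DMSO wells and virus-free DMSO wells.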
# [10] = target: Calcium and integrin-binding protein 1 (Homo sapiens) (UniProt Q99828); assay: Confirmatory qHTS for Identification of Calcium Integrin Binding Protein 1 (CIB1) Competitor (AID 1508617); also: nearly all actives have a fitted effect of over 65% in size
# Outline: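 Compounds at up to 114 uM final met 1 uM GST-tagged CIB1 for 15 min at room temperature (HEPES pH 7.4, 5 mM CaCl2). FITC-labelled alphaIIb peptide, 100 nM, added; polarization read after 15 min more.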
structure (smiles),measurement,setting,value
Cn1cc(C2=C(c3c4n(c5ccccc35)CCC(CN)C4)C(=O)NC2=O)c2ccccc21 (configuration not stated),Potency,[1],inactive
COc1cccc2c1C(=O)c1c(O)c3c(c(O)c1C2=O)C[C@@](O)(C(=O)CO)C[C@@H]3O[C@H]1C[C@H](N)[C@H](OC2CCCCO2)[C@H](C)O1 (some centres not stated),Potency,[2],2.62 µM (active) and 2.34 µM (active)
same,outcome,[3],inactive
same,Potency,[4],93.4 nM (active) and 2.63 µM (active)
same,Potency,[5],52.5 nM (active) and 2.95 µM (active)
C=CC[C@@H]1C=C(C)C[C@H](C)C[C@H](OC)[C@H]2O[C@@](O)(C(=O)C(=O)N3CCCC[C@H]3C(=O)O[C@H](C(C)=C[C@@H]3CC[C@H](O)[C@H](OC)C3)[C@@H](C)[C@@H](O)CC1=O)[C@@H](C)C[C@@H]2OC,Potency,[1],inactive
same,outcome,[6],inactive
O=C(CN1C(=O)C2(CCCC2)NC[C@H]1c1cc(F)cc(F)c1)Nc1ccc2c(c1)C[C@@]1(C2)C(=O)Nc2ncccc21,Potency,[2],inactive
same,outcome,[3],inactive
same,Potency,[4],inactive
same,Potency,[5],inactive
CN[C@H](CC(C)C)C(=O)N[C@H]1C(=O)N[C@@H](CC(N)=O)C(=O)N[C@@H]2C(=O)N[C@H]3C(=O)N[C@H](C(=O)N[C@H](C(=O)O)c4cc(O)cc(O)c4-c4cc3ccc4O)[C@H](O)c3ccc(c(Cl)c3)Oc3cc2cc(c3O[C@@H]2O[C@H](CO)[C@@H](O)[C@H](O)[C@@H]2O[C@H]2C[C@](C)(N)[C@H](O)[C@H](C)O2)Oc2ccc(cc2Cl)[C@H]1O,outcome,[7],inactive
same,outcome,[8],inactive
same,outcome,[9],inactive
same,Potency,[1],inactive
NC(=O)c1ncn([C@@H]2O[C@H](CO)[C@@H](O)[C@@H]2O)c1O,Potency,[10],inactive
same,Potency,[1],inactive
same,outcome,[3],inactive
CC(=O)OCC(=O)[C@@]1(O)CC[C@H]2[C@@H]3CCC4=CC(=O)CC[C@]4(C)[C@@H]3C(=O)C[C@@]21C,Potency,[1],inactive
same,outcome,[3],inactive
O=C1NC(=O)C(=Cc2ccc3nccc(-c4ccncc4)c3c2)S1,Potency,[1],inactive
same,outcome,[3],inactive
C[C@]12C=CC(=O)N[C@@H]1CC[C@H]1[C@H]3CC[C@@H](C(=O)Nc4cc(C(F)(F)F)ccc4C(F)(F)F)[C@@]3(C)CC[C@@H]12,Potency,[1],inactive
same,outcome,[3],inactive
CCc1cnn2c(NCc3ccc[n+]([O-])c3)cc(N3CCCC[C@@H]3CCO)nc12,Potency,[1],inactive
same,outcome,[3],inactive
CC(=O)N[C@@H]1[C@H](O[C@@H]2c3ccc(c(Cl)c3)Oc3cc4cc(c3O[C@H]3O[C@H](CO)[C@@H](O)[C@H](O)[C@H]3NC(=O)CCCCCCCC(C)C)Oc3ccc(cc3Cl)C[C@H]3NC(=O)[C@H](N)c5ccc(O)c(c5)Oc5cc(O)cc(c5)[C@H](NC3=O)C(=O)N[C@H]4C(=O)N[C@H]3C(=O)N[C@@H]2C(=O)N[C@@H](C(=O)O)c2cc(O)cc(O[C@H]4O[C@H](CO)[C@@H](O)[C@H](O)[C@H]4O)c2-c2cc3ccc2O)O[C@H](CO)[C@@H](O)[C@@H]1O,Potency,[1],inactive
same,outcome,[3],inactive
COc1cc(C=CC(=O)CC(=O)C=Cc2ccc(O)c(OC)c2)ccc1O,Potency,[1],inactive
same,outcome,[3],inactive
C[C@@]12C[C@@]3(O)O[C@@H](O1)[C@]1(COC(=O)c4ccccc4)[C@@H]3C[C@@]12O[C@@H]1O[C@H](CO)[C@@H](O)[C@H](O)[C@@H]1O,Potency,[1],inactive
same,outcome,[3],inactive
OCc1ccccc1O[C@@H]1O[C@H](CO)[C@H](O)[C@H](O)[C@H]1O,Potency,[1],inactive
same,outcome,[3],inactive
COC1=C2C[C@@H](C)C[C@H](OC)[C@@H](O)[C@@H](C)C=C(C)[C@H](OC(N)=O)[C@@H](OC)C=CC=C(C)C(=O)NC(=CC1=O)C2=O,Potency,[1],inactive
same,outcome,[3],inactive
CC(C)(C)[N+]([O-])=Cc1ccc(S(=O)(=O)O)cc1S(=O)(=O)O,Potency,[1],inactive
same,outcome,[3],inactive
C[C@]12CCC(=O)C=C1[C@@H]1CC1[C@H]1[C@H]3[C@@H]4C[C@H]4[C@@]4(CCC(=O)O4)[C@@]3(C)CC[C@H]12 (some centres not stated),Potency,[1],inactive
same,outcome,[3],inactive
N#CC(=C(O)c1ccc(Cl)cc1Cl)c1nc2cc(Cl)ccc2c(=O)[nH]1,Potency,[1],inactive
same,outcome,[3],inactive
CC(C)OC(=O)[C@H](C)N[P@](=O)(OC[C@H]1O[C@@H](n2ccc(=O)[nH]c2=O)[C@](C)(F)[C@H]1O)Oc1ccccc1,Potency,[1],inactive
same,outcome,[3],inactive
C[C@@]12C(=O)OC(=O)[C@@]1(C)C1CCC2O1,Potency,[1],inactive
same,outcome,[3],inactive
CC[C@]12C=CCN3CC[C@@]4(c5cc([C@@]6(C(=O)OC)C[C@H]7C[C@@H](C(C)(F)F)CN(Cc8c6[nH]c6ccccc86)C7)c(OC)cc5N(C)[C@H]4[C@@](O)(C(=O)OC)[C@H]1OC(C)=O)[C@@H]32,Potency,[1],inactive
same,outcome,[3],inactive
O=C(O)C(=O)Nc1cccc(C2=NN=N[N]2)c1,Potency,[1],inactive
same,outcome,[3],inactive
CC(=O)[C@]1(O)Cc2c(O)c3c(c(O)c2[C@@H](O[C@H]2C[C@H](N)[C@@H](O)[C@H](C)O2)C1)C(=O)c1ccccc1C3=O,Potency,[1],24.1 µM (active)
same,outcome,[3],inactive
COc1ccc(C(C)=O)c(O)c1,Potency,[1],inactive
same,outcome,[3],inactive
CC(C)(O)CC[C@@H](O)[C@](C)(O)[C@H]1CC[C@@]2(O)C3=CC(=O)[C@@H]4C[C@@H](O)[C@@H](O)C[C@]4(C)[C@@H]3CC[C@]12C,Potency,[1],inactive
same,outcome,[3],inactive
Nc1ncn([C@@H]2O[C@H](CO)[C@@H](O)[C@@H]2O)c(=O)n1,Potency,[1],inactive
same,outcome,[3],inactive
CCN1CCN(C(=O)N[C@H](C(=O)N[C@@H]2C(=O)N3C(C(=O)O)=C(CSc4nnnn4C)CS[C@@H]23)c2ccc(O)cc2)C(=O)C1=O,"activity change, negative = inhibition",[1],-3.53% [at 12.4 µM]
same,outcome,[3],inactive
OCC(O)C(O)C(O)CO (configuration not stated),Potency,[1],inactive
same,outcome,[3],inactive
